Assay outcomes: PubChem, National Center for Advancing Translational Sciences (NCATS)
Many of the other results were omitted from the sample, so hits are more common in it than they were.
Methyltransferases: Primary Screen for Target Class Profiling of Small Molecule Inhibitors of Methyltransferases. purified enzyme, MTase-Glo SAH luminescence; stronger effect = lower value. calls only at 40 µM. actives 3.9% (n = 25,000); call rule not given here
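Each enzyme was assayed with SAM and its substrate. SAH formation detected by MTase-Glo luminescence; single-point 40 uM screen[…].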
The depositor's hits bear a star; i = inactive; + = active, no number. On the % scale 0 is the no-effect control and ±100 the full control effect.

SMILES	Methyltransferases
Cc1cc(C)cc(NC(=O)c2cc3n(n2)CC(C)(C(=O)NC2CCCCC2)N(C)C3=O)c1 (configuration not stated)	i
CCCn1c(=O)c2ccc(C(=O)NCC(C)C)cc2n2c(=O)n(Cc3ccc(Cl)cc3)nc12	i
COc1ccc(C)c2c1N[C@@H](c1ccc(Br)cc1)[C@H]1CC=C[C@@H]21	i
CCN1C(=O)c2c(C(=O)NCCc3cccc(C)c3)ncn2CC1(C)C(=O)NC1CCCC1 (configuration not stated)	i
COc1ccc2cc3n(c2c1)CC(C)(C(=O)NC1CCCCC1)N(Cc1cccc(Cl)c1)C3=O (configuration not stated)	i
CC(C)c1ccc(-c2cc3n(n2)CC(C)(C(=O)NC2CCCCC2)N(Cc2ccco2)C3=O)cc1 (configuration not stated)	i
O=S(=O)(c1cccc(-c2nc(-c3ccccc3)no2)c1)N1CCCc2ccccc21	i
Cc1ccc(CNC(=O)Cn2c(=O)oc3cc(S(=O)(=O)N4CC(C)CC(C)C4)ccc32)cc1 (configuration not stated)	i
COc1ccc(S(=O)(=O)NCC2Cn3cccc3C(=O)N2Cc2ccccc2)cc1 (configuration not stated)	i
O=C(CCc1nnc2n(Cc3ccccc3Cl)c(=O)c3ccccc3n12)N1CCN(c2ncccn2)CC1	i
NC(=O)N1CCC(CC(=O)N2CCC(C3c4ncc(Br)cc4CCc4cc(Cl)cc(Br)c43)CC2)CC1 (configuration not stated)	+
CCOC(=O)c1ccc(Nc2ncnc3ccc(Br)cc23)cc1	i
O=C(CCc1nnc2n(Cc3ccc(Cl)cc3)c(=O)c3ccccc3n12)N1CC=C(c2ccccc2)CC1	i
COc1ccccc1NC(=O)Cn1nc2n(CC(C)C)c(=O)c3ccccc3n2c1=O	i
O=c1[nH]c2ccc(S(=O)(=O)N(CCO)CCO)cc2[nH]1	i
CC1=CC(=O)C(=C(C)C)CC2C(C)(O)CCC12O (configuration not stated)	+
O=c1c(-c2ccc(O)cc2)coc2cc(O)cc(O)c12	i
O=C(Nc1ccccc1)N1CCC(Cc2cnc3ccccc3c2)CC1	i
CC1(C(=O)NC2CCCCCC2)Cn2c(ccc2-c2ccco2)C(=O)N1Cc1cccc(Cl)c1 (configuration not stated)	i
CC1CC(C)CN(S(=O)(=O)c2ccc3c(c2)oc(=O)n3CC(=O)Nc2ccc(Cl)cc2)C1 (configuration not stated)	i
Cc1ccc(NC(=O)Cn2nc3n(C(C)C)c(=O)c4ccc(C(=O)NC5CCCC5)cc4n3c2=O)cc1	i
CCc1ccc(N2C(=O)c3ccccc3CC2(C)C(=O)NCc2ccccc2)cc1 (configuration not stated)	i
COC1C=C(C)C(O)(CO)C2(C)CCCC(C)(C)C12 (configuration not stated)	+
CC(C)c1ccc(N2C(=O)c3cc(-c4ccccc4)nn3CC2(C)C(=O)NCc2ccccc2)cc1 (configuration not stated)	i
CCOc1ccc(N2C(=O)c3c(C(=O)OC)ncn3CC2(C)C(=O)NCc2ccccc2)cc1 (configuration not stated)	i
SMILES	Methyltransferases
Cc1ccc(Cn2c(=O)c3ccccc3n3c(CCC(=O)N4CCC(N5CCCCC5)CC4)nnc23)cc1	+
Cc1ccc([N+](=O)[O-])cc1S(=O)(=O)N(C)/N=C/c1cnc2ccc(Br)cn12	+
CC(C)CCn1c(=O)c2ccccc2n2c(SCC(=O)Nc3ccc(F)cc3F)nnc12	i
COc1cc(/C=C/C(=O)O[C@H]2[C@H](O)[C@@H](CO)O[C@@]2(CO)O[C@H]2O[C@H](CO)[C@@H](O)[C@H](O)[C@H]2O)ccc1O	i
CN1C[C@@H]2CC[C@H](CC1=O)N2C(=O)c1cnn2cc(CCO)cnc12	i
CCOCCCNC(=O)C1c2c(n(C)c3ccccc23)SCC(=O)N1c1cc(OC)cc(OC)c1 (configuration not stated)	i
O=C1NC(=O)/C(=C/c2ccc(-c3ccc(F)cc3O)o2)S1	+
O=C(NCCc1cccs1)c1cc2n(n1)CCCN(Cc1ccc(F)cc1)C2=O	i
CCCc1nc2c3ccccc3n(CC(=O)N3CCN(c4ccccc4OC)CC3)c(=O)n2n1	i
COc1cc(/C=C/C(=O)O[C@H]2[C@@H]3C=CO[C@@H](O[C@@H]4O[C@H](CO)[C@@H](O)[C@H](O)[C@H]4O)[C@@H]3[C@@]3(CO)O[C@@H]23)ccc1O	+
COC(=O)C1=CO[C@@H](O[C@@H]2O[C@H](CO)[C@@H](O)[C@H](O)[C@H]2O)[C@@H]2[C@@H](C(=O)OC)[C@@H](O)C(O)[C@H]12 (some centres not stated)	i
CC(C)NC(=O)Cn1nc2n(C)c(=O)c3ccc(C(=O)NC4CCCCC4)cc3n2c1=O	i
S=c1ssc2c1CCC2	+
COCCN1C(=O)c2cc(-c3ccccc3)nn2CC1(C)C(=O)NCc1ccccc1 (configuration not stated)	i
CN(C)c1ccc(C2NC(C(=O)O)Cc3c2[nH]c2ccccc32)cc1 (configuration not stated)	i
CCCNC(=O)c1cc2n(n1)CC(C)(C(=O)NC1CCCC1)N(CCC)C2=O (configuration not stated)	i
O=C(CCc1nnc2n(Cc3ccc(F)cc3)c(=O)c3ccccc3n12)Nc1ccc(F)cc1	i
COc1ccc(NS(=O)(=O)c2cc3c(cc2Cl)n(C)c(=O)n3C)cc1	i
O=C1NC2CCCCN2C12CCN(CCCN1c3ccccc3CCc3ccc(Cl)cc31)CC2 (configuration not stated)	+
CCOC(=O)c1cnc2ccc(C)cc2c1Nc1cccc(C)c1	i
C[C@@H](Oc1cc(-n2cnc3ccc(OC4CCN(C)CC4)cc32)sc1C(N)=O)c1ccccc1Cl	+
Cc1ccc(C)c(Nc2nn3c(=O)c4ccc(C(=O)NC5CCCCC5C)cc4nc3s2)c1 (configuration not stated)	i
CCCCN1C(=O)c2cc(C(=O)N3CCN(c4ccc(OC)cc4)CC3)nn2CC1(C)C(=O)NC1CCCC1 (configuration not stated)	i
Cc1ccc(-c2n[nH]n3c2nc(=O)c2ccc(C(=O)NCCc4ccccc4)cc23)cc1	i
O=C(CCc1nnc2n(Cc3ccc(Cl)cc3)c(=O)c3ccccc3n12)NCCN1CCCC1	+
CC(C)c1cc2c(c(O)c1O)[C@@]13CCCC(C)(C)C1[C@@H](O)[C@@H]2OC3=O (some centres not stated)	+
CCCn1c(=O)c2ccc(C(=O)NC(C)CC)cc2n2c(=O)n(CC(=O)Nc3ccccc3CC)nc12 (configuration not stated)	i
CCCN1C(=O)c2cc(-c3ccc(OC)cc3)nn2CC1(C)C(=O)NCc1ccccc1OC (configuration not stated)	i
CC1CCC(NC(=O)C2(C)Cn3c(ccc3-c3ccco3)C(=O)N2C2CCCCC2)CC1 (configuration not stated)	i
